Results: PubChem BioAssay (NCATS)
Inconclusive results are not listed. Values without a mark were called inactive. The source made the active and inactive calls. Calls follow the shape of the full dose curve.

molecular target: Nucleoprotein (Lymphocytic choriomeningitis virus (strain Armstrong)) (UniProt P09992); assay: qHTS for Inhibitors of the Functional Ribonucleoprotein Complex (vRNP) of Lymphocytic Choriomeningitis Arenaviruses (LCMV): LCMV Primary Screen - GLuc reporter signal (AID 1347086); settings: LCMV minigenome vRNP cell assay, Gaussia luciferase reporter; series mostly up to 57.5 µM; activity change, negative = inhibition: at the top concentration; also: nearly all actives have a fitted effect of over 70% in size
Sequence (P09992 whole entry, looked up): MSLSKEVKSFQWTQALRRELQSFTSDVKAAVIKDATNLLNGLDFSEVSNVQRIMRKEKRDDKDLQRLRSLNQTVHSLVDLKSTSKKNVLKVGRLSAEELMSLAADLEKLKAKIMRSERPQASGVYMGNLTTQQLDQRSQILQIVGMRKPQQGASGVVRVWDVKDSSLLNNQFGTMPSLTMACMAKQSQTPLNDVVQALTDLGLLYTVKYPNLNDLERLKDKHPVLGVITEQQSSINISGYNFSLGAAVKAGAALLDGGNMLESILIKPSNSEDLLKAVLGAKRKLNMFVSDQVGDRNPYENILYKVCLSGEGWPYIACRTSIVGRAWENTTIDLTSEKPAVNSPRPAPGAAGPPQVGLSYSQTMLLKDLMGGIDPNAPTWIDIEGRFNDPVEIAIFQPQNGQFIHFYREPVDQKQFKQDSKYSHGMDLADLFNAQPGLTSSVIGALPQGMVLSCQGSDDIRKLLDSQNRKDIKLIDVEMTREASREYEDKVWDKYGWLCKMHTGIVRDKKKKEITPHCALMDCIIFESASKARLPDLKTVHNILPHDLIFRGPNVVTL
% is scaled to controls: 0 for no effect and ±100 for the full control effect.

Row | SMILES | Potency | activity change, negative = inhibition
1 | NC1CCN(c2cccc(Cl)n2)CC1 | inactive | 
2 | O=C(O)[C@@H]1CSCN1 |  | 7.1%
3 | Cc1ccccc1OCC(O)CO (stereo not drawn) |  | 2.05%
4 | CCOC(=O)[C@H](CCc1ccccc1)N[C@@H](C)C(=O)N1[C@H](C(=O)O)C[C@H]2CCCC[C@@H]21 |  | 5.9%
5 | CC(=O)Nc1ccc(CC(=O)O)cc1 |  | 9.13%
6 | CC(N=C(NC#N)Nc1ccncc1)C(C)(C)C (stereo not drawn) | inactive | 
7 | Cn1nnc2c(C(N)=O)ncn2c1=O | inactive | 
8 | OCCc1ccccc1 |  | -2.45%
9 | COC(=O)/C=C(/C)N |  | 17.9%
10 | CCCCCCCCCCCCCCCCOP(=O)([O-])OCC[N+](C)(C)C |  | 0.176%
11 | O=C(c1ccccc1)C(O)c1ccccc1 (stereo not drawn) |  | 3.55%
12 | COc1cc(C(=O)NC2CCCNC2)cc(OC)c1OC (stereo not drawn) |  | 18%
13 | O=C(O)CCCCC(=O)O |  | 20.6%
14 | Cc1nc(-c2ccc(Cl)cc2)oc1COC(C)(C)C(=O)O |  | 5.5%
15 | CCS(=O)(=O)c1ccc(OC)c(C(=O)OC)c1 |  | 8.25%
16 | CCOc1cc(OCC)c(C(=O)CCC(=O)O)cc1OCC |  | 4.62%
17 | CCOC(=O)c1ccc(OCCN2C[C@H](O)[C@@H](O)[C@H](O)[C@H]2CO)cc1 |  | -7.25%
18 | CC(CCc1ccc(O)cc1)NCCc1ccc(O)c(O)c1 (stereo not drawn) | inactive | 
19 | CCOc1ncc(F)c(=O)[nH]1 |  | -12.3%
20 | CC(C)=CCC1C(=O)N(c2ccccc2)N(c2ccccc2)C1=O |  | -34.6%
21 | CN1CCN(N)CC1 |  | 11.6%
22 | CN1N=C(C(N)=O)CCC1=O |  | 63.2%
23 | O=C1O[C@H](CO)[C@@H](O)[C@H](O)[C@H]1O |  | -8.03%
